Each structure is given as a SMILES string. About 83,000 compounds went through this panel and 20% of them were active in at least one assay; those are over-represented in the sample as a whole.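 Interpretation: 100, growth as untreated; towards 0, rising growth inhibition; 0, no net growth; 0 to -100, cell death. Compounds scoring below 10 were considered active.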 Values without a mark were called inactive. Calls of active or inactive are those of the source.

This test relates to HL-60(TB) leukemia. The test can be described thus: NCI-60 one-dose screen, 48 h (100 = growth as untreated, 0 = no growth, -100 = all killed). As to conditions: 10 µM unless noted.
Consider `CCOC(=O)c1c(Nc2ccccc2)nn2c(-c3ccc(Cl)cc3)ccnc12`, for which the growth is 86.7%.
As for `CC1=C(C)C(=O)C(Nc2ccc(C)c(C)c2)=C(Br)C1=O`, the figure is -37.7% (active); as for `Nc1nc(N)c2c(n1)NC(c1ccc(Cl)cc1)CC(c1ccc(Nc3nc(NCCO)nc(Nc4ccc(Cl)cc4)n3)cc1)=N2` (stereo unspecified), 9.81% (active); as for `N#Cc1c(-c2cccs2)cc(-c2cnccn2)nc1SCC(=O)N/N=C/c1ccc(Cl)cc1`, 110%.
As for `COc1cc(C2CC(c3ccc(Nc4nc(NCCO)nc(Nc5ccc(Cl)cc5)n4)cc3)=Nc3c(N)nc(N)nc3N2)cc(OC)c1OC` (stereo unspecified), the figure is 25%; as for `O=C(NNc1nc2cc(F)cc(F)c2n2cccc12)c1ncccn1`, -2.92% (active).
As for `O=C(O)c1cn(C2CC2)c2cc(N3CCN(C(=O)CN4C(=O)CSC4=O)CC3)c(F)cc2c1=O`, the figure is 135%.
In the case of `C#C[C@]1(O)CC[C@H]2[C@@H]3CC=C4c5sc(Nc6cccc(F)c6)nc5CC[C@]4(C)[C@H]3CC[C@@]21C`, the growth was -13.1% (active).
For `Cc1cccc(N2CCN(C3=C(Cl)C(=O)c4ncccc4C3=O)CC2)c1` the value was 7.3% (active); for `COC(=O)c1c(C(=O)OC)c2n(CC(=O)Nc3cccc4cccnc34)c3ccccc3n2c1C(=O)c1ccc(C)cc1`, 99.2%.
As for `CCCCSc1nnc(-c2ccc(-c3ccc(Cl)cc3)nc2C)o1`, the figure is 91.9%; as for `COc1cc(C(C)=C(c2ccc(OCCN(C)C)cc2)c2ccc(OCCN(C)C)cc2)ccc1F`, 105%; as for `COc1cc(Nc2c(C#N)cnn3cc(-c4cnn(CC(C)(C)O)c4)cc23)ccc1Cl`, 47.8%.
For `CC(=O)Oc1ccccc1C(=O)Nc1ccc(C(=O)/C=C/c2cccs2)cc1` the value was 103%; for `N#C/C(=C\c1ccc(-c2ccc(Cl)c(Cl)c2)o1)C(=O)Nc1ncc(Cc2ccc(Cl)cc2)s1`, 51.5%.
Take `Cc1ccc(-n2cc(/C=N/NC(=O)c3nc(N)n[nH]3)c(-c3ccc(S(C)(=O)=O)cc3)n2)cc1`: the growth is 95.1%.
As for `CN(C)S(=O)(=O)c1oc(-c2ccccc2)nc1C#N`, the figure is 13.8%; as for `O=C1Nc2cc(OC(F)(F)F)ccc2Oc2ccc(-c3ccnc(N4CC[C@H](O)C4)c3)cc21`, -23.6% (active).
For `CS(=O)(=O)c1ccc(-c2nc3ccccn3c2C=Nc2ccc(Cl)cc2)cc1` the value was 59.7%; for `Nc1c(C(=O)Nc2ccc(Cl)cc2)sc2nc(-c3cnccn3)cc(-c3cccs3)c12`, 58.3%; for `C[C@@H](Nc1ncnc2ccc(-c3cnc(Cl)c(NS(C)(=O)=O)c3)cc12)c1ccccc1`, 39%.
As for `Cc1ccc2c(n1)C(=O)C(Cl)=C(Nc1cc(C(F)(F)F)cc(C(F)(F)F)c1)C2=O`, the figure is 40.7%; as for `COc1ccc(/C=C/C(=O)c2nnn(-c3ccc(Br)cc3)c2C)cc1OC`, 47.1%.
Regarding `Cn1cc2c(c1)-c1c(sc3nc(-c4ccc(NC(=O)Nc5cc(C(C)(C)C)on5)cc4)cn13)CC2`, the growth is 12.4%.
As for `O=C(/C=C/Nc1ccc(S(=O)(=O)Nc2ncccn2)cc1)c1ccc(N=Cc2c(O)[nH]c3ccccc23)cc1`, the figure is 99.6%.
As for `O=C1c2ccccc2C23C(=C(c4cncnc4)c4ccccc42)CCCN13` (stereo unspecified), the figure is 112%; as for `CSCCC(C(=O)O)N1C(=O)/C(=C/c2ccc(O)c(O)c2)SC1=S` (stereo unspecified), 103%; as for `O=C(CCCCCCN1CC(=O)N2[C@@H](c3cccc(Cl)c3)c3[nH]c4ccccc4c3C[C@H]2C1=O)NO`, 8.21% (active).
For `COc1ccc2[nH]cc(/C=N/Nc3nc4ccccc4s3)c2c1` the value was 39.1%; for `CCCN1C=C/C(=C\C(=O)n2ccc3ccccc32)c2ccccc21`, 87.4%; for `CS(=O)(=O)Nc1cc(-c2ccc3ncc(C#N)c(NCc4cccc(F)c4)c3c2)cnc1Cl`, 4.11% (active).
On to `N#Cc1cccc(-c2cc(-c3ccc4c(c3)OCCO4)[nH]n2)c1`, for which the growth was 6.12% (active).
For `COc1cc(/C=C/C(=O)c2ccc(NC(=O)COc3cccc4cccnc34)cc2)cc(OC)c1OC` the value was 34.7%; for `COc1ccc2[nH]cc(-c3csc4nc(-c5ccccc5)cn34)c2c1`, 13.9%.
As for `O=[N+]([O-])c1ccc(NC(=S)NNC(=S)Nc2ccc(F)cc2)cc1`, the figure is 84.8%.
As for `COc1ccc(NC(=O)CSc2nnc(-c3ccc4nc(-c5ccc(OC)c(OC)c5)[nH]c4c3)o2)cc1OC`, the figure is 111%.
